# SW480 rerep: inducers of DNA re-replication in SW480 colon cancer cells | SW480 DNA re-replication, Hoechst DNA content imaging, 48 h | Potency, µM (highest dose often 46.1 µM), most hits filed as activators | hit rate 1.8% among 340,000; further: nearly all actives have a fitted effect of over 55% in size
#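 Compounds, transferred as 23 nL by pin tool, were incubated with cells for 48 hr; DNA content per nucleus was then quantified by Hoechst staining and fluorescence plate imaging.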
# DRD3 agonist: D3 dopamine receptor (human) agonism; max activation, %; D3R DiscoveRx beta-arrestin cells, luminescence, 90 min; hit rate 0.58% among 410,000; AID 652048; in the data active means max activation above about 30%
# Target sequence (P35462 whole entry, looked up): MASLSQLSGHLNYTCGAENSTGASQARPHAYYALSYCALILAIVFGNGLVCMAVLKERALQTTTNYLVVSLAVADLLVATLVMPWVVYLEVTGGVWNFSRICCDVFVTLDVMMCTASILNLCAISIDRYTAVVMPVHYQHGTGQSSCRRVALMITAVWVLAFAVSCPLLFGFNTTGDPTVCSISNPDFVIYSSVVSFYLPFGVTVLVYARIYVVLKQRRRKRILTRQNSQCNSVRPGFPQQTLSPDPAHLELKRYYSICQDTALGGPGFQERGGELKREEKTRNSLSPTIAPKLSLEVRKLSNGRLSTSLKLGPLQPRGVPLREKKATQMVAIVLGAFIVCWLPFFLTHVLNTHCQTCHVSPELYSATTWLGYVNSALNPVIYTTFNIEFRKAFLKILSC
#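 Agonist mode: compounds and dopamine controls were applied to plated cells for 90 min at 37 degrees C after an overnight attachment at 1500 cells/well. Luminescent read-out followed 30 - 60 minutes at room temperature with DiscoveRx detection reagent.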
# D3 antag: D3 dopamine receptor (human) antagonism. P35462. AID 652054. max response, negative = inhibition, %. D3R cells, DiscoveRx beta-arrestin luminescence, antagonist mode; stronger effect = lower value. hit rate 2.5% among 360,000; in the data active means max response below about -50%; inconclusive means no clear call, values can overlap the other calls
#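 Cells expressing the human receptor were seeded at 1500 cells/well, incubated overnight at 37 degrees C in 5% CO2, then exposed to library compounds with dopamine controls for 90 minutes at 37 degrees C before luminescent detection.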
# KB-V1 MDR tox: kills drug-selected multidrug resistant KB-V1 cells; KB-V1 MDR cells viability, CellTiter-Glo, 72 h; Potency, µM (series often up to 46.1 µM), usual class: cytotoxic; hit rate 3.4% among 400,000; further: nearly all actives have a fitted effect of over 60% in size
#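 Cells of the MDR subline KB-V1 are plated, dosed with compound at multiple concentrations, and incubated 72 h at 37 degrees C; CellTiter-Glo is then added and luminescence read after 10 min.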
# MCF10A rerep: inducers of DNA re-replication in MCF 10A breast cells. Potency, µM (doses to about 46.1 µM), hits mostly activators. AID 624296. hit rate 2.9% among 350,000. MCF 10A DNA re-replication, Hoechst nuclear intensity, 48 h; further: nearly all actives have a fitted effect of over 50% in size
# KB-3-1 cytotox: KB-3-1 parental cell cytotoxicity | KB-3-1 viability, CellTiter-Glo ATP luminescence, 72 h | Potency, µM (series often up to 46.1 µM), usual class: cytotoxic | hit rate 1.4% among 400,000; further: nearly all actives have a fitted effect of over 60% in size
#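 Cells are dispensed, compounds pinned in, plates held at 37 °C for 72 h, then CellTiter-Glo is added and luminescence read after 10 minutes. Cell line: parental KB-3-1 in phenol-red-free DMEM, 10% FBS.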
# A number is an active result; . = inactive; ? = inconclusive; / = no result given; ! = a repeat was not active; [ ] = another dose, or the depositor's remark. Rows were chosen to be rich in hits. Some 8.9% of all compounds tested hit in one or more screens of this group. Unless noted, the call rests on the fitted dose curve; in most records, active means well fitted curve in the direction sought with a large enough effect; inconclusive means small, poorly fitted or top-dose-only effect, or another doubt; inactive means no such curve, though single readings can be large; an effect the other way counts as inactive or inconclusive.
SMILES,SW480 rerep,DRD3 agonist,D3 antag,KB-V1 MDR tox,MCF10A rerep,KB-3-1 cytotox
CCS(=O)(=O)Nc1cccc(-c2nc3cccnc3s2)c1,.,.,.,.,.,.
Cc1ccc(/C=C(\NC(=O)c2ccccc2)C(=O)OCc2ccccc2)cc1,.,.,.,16.4µM,.,.
COc1cccc(/C=N/NC(=O)c2ccoc2C)c1,.,.,.,.,.,.
CC[C@@]1(c2ccccc2)C(=O)N(C(=O)OC)N1C(=O)OC,.,.,.,.,?,.
Cc1oc(-c2ccccc2)cc1C(=O)NC1CCN(Cc2ccccc2)CC1,.,.,-82,.,.,.
COc1ccc(C(=O)Nc2nc3c(s2)Cc2c(Br)ccc(OC)c2-3)cc1OC,/,.,/,.,/,?
O=Cc1ccc(OCc2nnc(-c3ccccc3Br)o2)cc1,.,.,.,.,.,.
COc1ccc(-c2ccc3c(N)c(C(=O)c4cccc(OC)c4)sc3n2)cc1,?,.,.,.,20.6µM,?
Cc1nc2nc(-c3ccc(F)cc3)cn2nc1C,.,.,.,.,.,?
CCOC(=O)c1[nH]c(C)c(C(=O)NC2CCCC2)c1C,.,.,.,.,.,.
Cc1cc(C(F)F)n2nc(C(=O)Nc3c(C)cccc3C)nc2n1,/,.,/,.,/,.
CCN(C(=O)c1cc2c(=O)[nH]c3ccc(C)cc3c2s1)c1cccc(C)c1,?,.,.,.,?,.
CC1=C(CC(=O)c2ccc(Cl)cc2)C(=O)c2ccccc2C1=O,4.1µM,.,.,16µM,4.1µM,?
CC(C)CCOC(=O)C[N+](C)(C)CCOC1CC2CCC1(C)C2(C)C (stereo not drawn),.,.,.,.,16µM,.
Fc1ccc(NC(=S)NCCN2CCOCC2)cc1,.,.,.,.,.,.
COc1ccc(NC(=O)CSC2=Nc3ccccc3C3=NC(CCC(=O)NCCc4ccccc4)C(=O)N23)c(OC)c1 (stereo not drawn),/,.,/,.,/,.
Cc1cc[n+](CC(=O)c2ccc3c(c2)OCCO3)cc1,.,.,.,.,.,.
COC(=O)c1cc(OC)c(OC)cc1NC(=O)c1ccc(OC)cc1,.,.,.,.,?,.
Cc1ccc(-c2nnc(Nc3cccc(Cl)c3)c3ccccc23)cc1S(=O)(=O)NCC1CCCO1 (stereo not drawn),/,.,/,.,/,.
COc1cccc(Cn2c(C(C)n3c(-c4cnccn4)nc4ccccc43)nc3ccccc32)c1 (stereo not drawn),/,.,.,16µM,/,?
Cc1ccc(-c2nnc(Nc3ccc(O)cc3)c3ccccc23)cc1S(=O)(=O)NCC1CCCO1 (stereo not drawn),/,.,/,.,/,?
Cc1c(NS(=O)(=O)c2cccs2)cccc1-c1nc2cccnc2s1,.,.,.,.,.,.
CCN1CCC(N(Cc2cccc(OC)c2)C(=O)Nc2ccc(C)cc2Cl)CC1,/,.,/,.,/,.
CCn1nc(C(=O)OCC(=O)c2c[nH]c3ccccc23)c2ccccc2c1=O,.,.,.,?,.,.
N#CCc1ccc(NC(=O)/C=C/c2ccc([N+](=O)[O-])o2)cc1,?,.,.,?,16µM,5.2µM
SMILES,SW480 rerep,DRD3 agonist,D3 antag,KB-V1 MDR tox,MCF10A rerep,KB-3-1 cytotox
Cc1nc(CC(=O)c2c(C)cc(O)cc2O)cs1,.,.,.,21µM,.,21µM
CC(O)CNc1nc2c(c(=O)n(C)c(=O)n2C)n1Cc1cccc(C(F)(F)F)c1 (stereo not drawn),.,.,.,.,.,.
CCCCOc1ccc(CNC(=O)c2cnc3sc(N4CCCC4)nn3c2=O)cc1,/,.,/,/,/,/
O=C(CN1C(=O)CCSc2ccccc21)Nc1ccc2c(c1)OCO2,.,.,.,18µM,.,.
CC(=O)c1c(C(C)=O)c(C)n(Cc2ccc3c(c2)OCO3)c1C,.,.,.,2.6µM,.,13µM
CCc1ccc(/C=C/C(=O)c2cc(Br)ccc(=O)c2O)cc1,?,.,?,10µM,?,?
CCNc1sc(C(=O)c2cccs2)c(N)c1-c1nc2ccccc2s1,0.82µM,.,.,.,?,.
O=C(C#Cc1ccccc1)Nc1cccc(F)c1,?,.,.,?,?,23.1µM
Fc1ccccc1N1CCN(c2ncnc3c2nc2n3CCCCC2)CC1,/,.,/,?,/,.
O=C(Oc1c(CN2CCOCC2)cc(Cl)c2cccnc12)c1ccc(F)cc1,?,.,-61,3.3µM,3.3µM,5.8µM
O=C1/C(=C\c2cc([N+](=O)[O-])ccc2O)SC(=S)N1Cc1ccc(Cl)cc1,.,.,.,23µM,?,?
CCN(CC(=O)Nc1ccccc1OC)C(=O)COc1ccc2ccccc2c1,.,.,.,15µM,.,.
CN1CCN(S(=O)(=O)c2ccc([N+](=O)[O-])cc2)CC1,?,.,.,.,.,.
CCCNC(=O)c1ccc2c(c1)sc1nc(-c3ccc(C)cc3)cn12,/,.,/,.,/,.
COc1cc(OC)cc(C(=O)N2CCN(C3CCCCC3)CC2)c1,.[1.84 µM],.,?,.,.,.
C=CCn1c(SCc2csc(-c3ccc(C)cc3)n2)nnc1-c1ccccc1OC,/,.,.,13µM,?,.
CC(C)(C)OC(=O)[C@H](Cc1ccccc1)NC(=O)c1[nH]cnc1C(=O)N[C@@H](Cc1ccccc1)C(=O)OCc1ccccc1,.[9.22 µM],.,.,?,.,?
O=C1CC(C(=O)Nc2ccc(Cl)cc2[N+](=O)[O-])C2(CCCCC2)O1 (stereo not drawn),.,.,.,15µM,.,.
CC(=O)/C=C1/C(=O)Nc2ccccc21,.,.,.,.,?,?
CC(C)(C)n1ncc(Oc2ccccc2[N+](=O)[O-])c(Cl)c1=O,?,.,.,18µM,.,.
Clc1ccc(Cn2ncc3c(NCCN4CCOCC4)ncnc32)cc1,.,.,.,21µM,.,.
CC1CCN(CCCn2c(=S)[nH]c3ccc(N4CCOCC4)cc3c2=O)CC1,.,.,-81,?,.,.
CCOC(=O)C1(CCOc2ccccc2)CCN(Cc2cccc3nonc23)CC1,.,.,-89,.,?,.
CCOc1ccc(CNC(=O)CCn2c(=O)oc3ccccc32)cc1,.,.,.,23µM,.,.
COc1ccc(S(=O)(=O)N(C(=O)c2ccncc2)c2ccc3oc4c(c3c2)CCCC4)cc1,?,.,.,?,3.3µM,?
Cc1ccc(NC(=O)Cn2nc(-c3ccccc3)nc(Cc3ccccc3)c2=O)cc1,/,.,/,/,/,/
COc1ccc2cc3cc(C(=O)NCCCN4CCC(C)CC4)oc3nc2c1,?,.,-58,.,.,?

# Compound activity as filed in PubChem.
